CF NFkB inh – inhibitors of PAF-induced NF-kB signaling, primary screen, cell-based, GFP fluorescence, uHTS | inhibition, % at 5 µM | KKLEB NF-kB-GFP reporter, GFP fluorescence overnight | actives 0.86% (n = 360,000) | AID 588850, 2011;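 active = at least 50% inhibition at 5 µM, scaled per plate between neutral and stimulator controls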;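 note: PAF is a Pseudomonas aeruginosa culture filtrate used as stimulus; plate controls were PAF-stimulated DMSO wells for no effect and unstimulated DMSO wells for full effect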
LGR2 inh – inhibitors of bursicon-induced LGR2 CRE-luciferase signal, primary screen, cell-based, HEK293, CRE-luciferase reporter, bursicon stimulation. Drosophila bursicon receptor LGR2 (rickets). bursicon-stimulated, 4 h. inhibition, % at 9.99 µM. actives 0.35% (n = 380,000);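 active = drop in luminescence signal, shown as inhibition above about 50% in the replicate tests, limit read from the data, passing the limit was not always enough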;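 note: agonist challenge used bursicon conditioned medium at about half maximal strength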
Mdm2 MdmX PPI – inhibitors of human Mdm2-MdmX association, primary screen, cell-based, luminescence, split luciferase, SaOS-2, uHTS | Protein Mdm4 (Homo sapiens) + E3 ubiquitin-protein ligase Mdm2 (Homo sapiens), … | SaOS-2 split-luciferase Mdm2/MdmX complementation | inhibition, % at 8 µM | actives 3% (n = 330,000) | AID 485346, 2010;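 active = inhibition of at least 50% at 8 µM in the primary screen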
Target sequence (O15151 whole entry, looked up): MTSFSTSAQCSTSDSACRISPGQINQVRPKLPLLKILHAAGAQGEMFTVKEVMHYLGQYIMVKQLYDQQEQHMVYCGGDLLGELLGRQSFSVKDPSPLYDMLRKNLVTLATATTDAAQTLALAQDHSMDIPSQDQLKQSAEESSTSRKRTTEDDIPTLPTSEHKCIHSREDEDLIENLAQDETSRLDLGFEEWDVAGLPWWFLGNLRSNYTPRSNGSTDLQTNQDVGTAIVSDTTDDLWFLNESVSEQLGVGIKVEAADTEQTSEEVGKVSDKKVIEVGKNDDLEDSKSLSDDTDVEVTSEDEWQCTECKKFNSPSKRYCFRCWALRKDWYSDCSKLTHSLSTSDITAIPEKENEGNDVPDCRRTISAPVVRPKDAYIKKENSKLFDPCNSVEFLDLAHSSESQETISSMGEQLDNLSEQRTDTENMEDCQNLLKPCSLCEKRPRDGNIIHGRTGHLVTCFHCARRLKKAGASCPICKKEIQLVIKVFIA
Target sequence (Q00987 whole entry, looked up): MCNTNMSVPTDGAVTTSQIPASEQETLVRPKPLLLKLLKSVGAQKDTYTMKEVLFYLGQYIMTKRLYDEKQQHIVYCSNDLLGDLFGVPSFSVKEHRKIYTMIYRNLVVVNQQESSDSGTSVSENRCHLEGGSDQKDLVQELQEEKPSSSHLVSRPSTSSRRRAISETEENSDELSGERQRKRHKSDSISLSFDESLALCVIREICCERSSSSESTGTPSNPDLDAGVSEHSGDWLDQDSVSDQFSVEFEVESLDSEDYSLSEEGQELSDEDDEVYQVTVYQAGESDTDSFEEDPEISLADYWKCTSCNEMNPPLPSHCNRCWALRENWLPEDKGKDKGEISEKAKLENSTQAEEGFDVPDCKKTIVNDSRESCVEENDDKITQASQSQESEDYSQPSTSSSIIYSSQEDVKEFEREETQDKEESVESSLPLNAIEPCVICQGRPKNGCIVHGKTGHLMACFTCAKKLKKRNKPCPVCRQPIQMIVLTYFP
HSP90 refold inh – HSP90 inhibitors, primary screen, cell lysate, luminescence. Rabbit reticulocyte lysate, luciferase refolding luminescence, 3 h. Heat shock protein HSP 90 (rabbit reticulocyte lysate; luciferase refolding). inhibition, % at 5.6 µM. AID 1789, 2009. actives 0.91% (n = 290,000);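 active = inhibition above the screen-wide mean plus 3 SD, computed separately per campaign, cut at about 16% in these data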;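 note: 0% = DMSO wells and 100% = 60 µM geldanamycin wells; inhibitors lower the luminescence because luciferase stays unfolded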
Peg3 prom inh – Peg3 promoter-driven luciferase inhibitors, primary screen, cell-based, HeLa, luciferase luminescence. HeLa PEG-Prom luciferase reporter, overnight. inhibition, % at 20 µM. actives 1.7% (n = 360,000). AID 588405, 2011;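 active = inhibition of at least 50% at 20 µM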
KKLEB tox – cytotoxicity in KKLEB CF airway cells, primary screen, cytotoxicity control for CF NF-kB inhibitor project, cell-based, uHTS, fluorescence assay plates. KKLEB CF airway cells viability, ATPlite luminescence, overnight; stronger effect = lower value; cells stimulated with P. aeruginosa culture filtrate. activity change (cytotoxicity), % at 5 µM. actives 0.36% (n = 360,000). AID 602141, 2011;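 active = corrected activity change at or below -50% at 5 µM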
Mdm2-MdmX conf – Mdm2-MdmX complex disruptors, retested hits, confirmation, luminescence, single concentration; shares compounds with Mdm2 MdmX PPI; Mdm2-MdmX binding, luminescent assay; inhibition, % at 8 µM; actives 55% (n = 10,000); AID 489028, 2010; in the data active = inhibition above about 40%
FLuc counter – full-length luciferase signal inhibition, confirmation, counter-screen for Mdm2/MdmX interaction inhibitor project, cell-based, single concentration, SaOS-2. shares compounds with Mdm2 MdmX PPI. SaOS-2 full-length luciferase counterscreen, luminescence. inhibition, % at 8 µM. actives 77% (n = 6,200);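 active = mean inhibition at 8 µM reaching about 37%, which flags the compound as non-specific, limit read from the data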;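 note: p53-null SaOS-2 cells with luciferase driven by a doxycycline-inducible promoter; compound on cells about two nights before reading with doxycycline added after day one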
Starred values were filed as active, the others as inactive; / = no result given. An excerpt weighted towards active compounds, which were near 3.6% of everything screened.

SMILES | CF NFkB inh | LGR2 inh | Mdm2 MdmX PPI | HSP90 refold inh | Peg3 prom inh | KKLEB tox | Mdm2-MdmX conf | others
COc1ccc(NC(=O)c2cc(=O)c3ccccc3o2)cc1Cl | -12.0 | -0.2 | 52.0* | 4.3 | -14.6 | -5.9 | 46.6* | FLuc counter=94.8*
CCC(C)(C)c1ccc(OCCCC[n+]2ccc(C)cc2)c(C(C)(C)CC)c1 | / | 33.9 | 98.5* | 6.9 | / | / | 97.2* | FLuc counter=53.4*
CC(=O)c1ccc(NC(=O)c2ccc(NC(=O)c3ccco3)cc2)cc1 | 5.1 | / | 71.4* | -2.5 | 7.3 | -2.4 | 12.8
COc1ccc(C(=O)Nc2ccccc2C(=O)N(Cc2ccco2)C(C(N)=O)C(C)C)cc1 (stereo not drawn) | 17.2 | / | 65.8* | 1.9 | 41.5 | -33.6 | 21.2
Cc1ccc(CNC(=O)c2ccc(N3CCC4(CC3)CC(c3ccccc3)=NO4)c(N)c2)cc1 | 30.9 | -1.9 | 54.9* | 0.1 | -2.6 | -42.3 | -0.3
CC(C)C#Cc1ccc2c(c1)O[C@@H](CN(C)Cc1cncnc1)[C@@H](C)CN([C@H](C)CO)S2(=O)=O | / | 6.7 | / | / | / | / | /
O=C(c1ccco1)N1CCN(C(=O)N2c3ccccc3Sc3ccccc32)CC1 | 46.8 | 9.9 | 51.8* | 0.1 | -5.3 | -17.0 | 63.0* | FLuc counter=92.0*
Cc1ccccc1N1CCN(CCCN2C(=O)CC(=C(c3ccccc3)c3ccccc3)C2=O)CC1 | 2.1 | -7.5 | 32.3 | 3.4 | 17.1 | -8.4 | /
CCCC#Cc1cnc2c(c1)C(=O)N([C@H](C)CO)C[C@@H](C)[C@@H](CN(C)C(=O)c1ccccc1)O2 | / | 20.9 | / | / | / | / | /
C[C@H](NC(=O)c1[nH]cnc1C(=O)Nc1ccc(CNC(=O)OC(C)(C)C)cc1)C(=O)OCc1ccccc1 | 0.8 | 0.5 | 80.1* | / | 97.5* | 20.1 | 14.2
O=C(Cc1ccc(Cl)cc1)Nc1ccc(-c2nnc(-c3ccco3)o2)cc1 | -13.9 | / | 53.9* | 5.0 | 0.9 | -5.5 | 10.4
CCCNC(=O)N(C)C[C@H]1Oc2ncc(Br)cc2C(=O)N([C@H](C)CO)C[C@@H]1C | / | 15.4 | / | / | / | / | /
CC(C)Oc1ccc(C(CCN)C2CCCCC2)cc1 (stereo not drawn) | 20.7 | -4.4 | 88.3* | 1.4 | 105.0* | -26.4 | 42.5* | FLuc counter=65.4*
Nc1nc(Cl)cc(N2CCC(c3cc(-c4ccc(Cl)cc4)n[nH]3)CC2)n1 | -7.3 | 28.2 | 83.9* | 7.2 | 21.6 | 4.8 | -0.9
CCCCc1c(C)nc2ccc(Br)cc2c1SCCC#N | / | / | / | 2.3 | / | / | /
COc1cccc(-c2cc(=O)c3cc(NC(=O)c4ccc(N(C)C)cc4)ccc3[nH]2)c1 | / | / | 65.0* | 2.4 | / | / | 60.0* | FLuc counter=71.1*
CC(=O)N1[C@H](CO)[C@@H](c2ccc(-c3cccc(F)c3)cc2)[C@H]1CNC(=O)C1CC1 | / | 7.7 | / | / | / | / | /
Cc1nc(C)c(-c2csc(Nc3cccc(O)c3)n2)s1 | -24.9 | -95.3 | -62.7 | -5.6 | -245.1 | 9.0 | /
C[C@@H]1CCCCO[C@H](CN(C)Cc2ccc(C(F)(F)F)cc2)[C@H](C)CN([C@H](C)CO)C(=O)c2cc(NS(=O)(=O)c3ccc(F)cc3)ccc2O1 | / | 8.0 | / | / | / | / | /
C[C@@H]1CCCCO[C@H](CN(C)Cc2ccc(Cl)c(Cl)c2)[C@@H](C)CN([C@@H](C)CO)C(=O)c2cc(NS(=O)(=O)c3cn(C)cn3)ccc2O1 | / | -2.9 | / | / | / | / | /
O=C(C[C@H]1C=C[C@H](NS(=O)(=O)c2ccc(F)cc2)[C@H](CO)O1)NC1CCCCC1 | / | -11.6 | / | / | / | / | /
O=C(COc1ccc2ccccc2c1)NNC(=O)C(=O)Nc1ccccc1 | 11.9 | 27.5 | 53.1* | 0.2 | -0.6 | -24.0 | 60.2* | FLuc counter=99.0*
O=C(Nc1nnc(-c2ccccc2SCc2ccccc2F)s1)Nc1ccccc1F | 5.9 | -14.4 | 78.8* | 1.6 | 25.2 | -5.5 | 65.7* | FLuc counter=100.9*
CN(C)CCNC(=O)c1onc(CSc2ccncc2)c1C(=O)NCCN(C)C | -3.2 | -5.9 | 8.6 | / | -9.6 | 4.0 | /
CN(C)CCCNC(=O)C[C@H]1C=C[C@@H](NS(=O)(=O)c2ccccc2)[C@H](CO)O1 | / | 9.7 | / | / | / | / | /
SMILES | CF NFkB inh | LGR2 inh | Mdm2 MdmX PPI | HSP90 refold inh | Peg3 prom inh | KKLEB tox | Mdm2-MdmX conf | others
Cc1ccc2c(c1)c1c(n2CC(O)CNC2CCCC2)CCCC1 (stereo not drawn) | 12.0 | 24.5 | 56.5* | 0.6 | 61.0* | -7.2 | 39.6 | FLuc counter=77.2*
N#C/C(=C/c1ccc(Br)o1)C(N)=S | / | / | 75.5* | 0.2 | / | / | 42.6* | FLuc counter=63.5*
COC(=O)c1ccc(-n2nnnc2SCC(=O)Nc2cc(OC)ccc2OC)cc1 | -11.6 | 12.2 | -9.2 | -0.7 | 0.1 | 11.7 | /
COc1cccc(-c2ccc3c(c2)[C@H]2[C@H](CCN2C(=O)C2CCC2)[C@@H](CO)N3)c1 | / | -5.5 | / | / | / | / | /
CNC[C@@H]1Oc2ccc(NC(=O)Cn3cnnn3)cc2CC(=O)N([C@H](C)CO)C[C@@H]1C | / | -12.3 | / | / | / | / | /
CC(C)(C)OC(=O)NCCCCCNC(=O)c1nc[nH]c1C(=O)NCc1ccc(CNC(=O)OC(C)(C)C)cc1 | 14.8 | / | 53.9* | / | 79.7* | -0.7 | 21.6
CCc1cc2c(C)ccc(C)c2nc1SCC(=O)Nc1c[nH]c(=O)[nH]c1=O | -4.0 | 48.8 | 56.1* | 1.4 | 8.4 | -8.1 | 24.3
CCN1C(=O)[C@H]2[C@@H](c3ccc(-c4ccc(Cl)c(Cl)c4)c(OC)c3)N[C@@](Cc3ccccc3)(C(=O)OC)[C@H]2C1=O | 33.5 | 11.8 | 62.2* | / | 16.6 | -12.6 | 47.0* | FLuc counter=45.8*
C[C@H]1CN([C@@H](C)CO)C(=O)Cc2cc(NS(=O)(=O)c3cn(C)cn3)ccc2O[C@H]1CN(C)C(=O)Nc1cccc2ccccc12 | / | -9.9 | / | / | / | / | /
C[C@@H]1CN([C@@H](C)CO)C(=O)c2cc(NC(=O)c3ccncc3)ccc2O[C@@H](C)CCCCO[C@@H]1CN(C)C(=O)NC1CCCCC1 | / | -6.3 | / | / | / | / | /
N#C/C(=C\c1cn(CCOc2ccccc2)c2ccccc12)C(=O)NCc1ccco1 | 31.5 | / | 38.5 | 3.2 | 4.6 | -18.5 | /
COc1ccccc1Cn1c(=S)[nH]c2cc(C(=O)N3CCN(c4ccccc4OC)CC3)ccc2c1=O | -4.4 | -0.2 | 60.8* | -0.7 | 26.9 | 17.8 | 42.5* | FLuc counter=54.0*
O=C(N[C@H]1CC[C@@H](CCNS(=O)(=O)c2ccccc2Cl)O[C@H]1CO)c1ccc(F)cc1 | / | 13.3 | / | / | / | / | /
COc1cc2c(C#N)c(N3CCN(C)CC3)nc(N)c2c(N)n1 | -20.8 | / | -13.0 | -4.2 | -10.1 | -5.7 | /

Compound activity from PubChem.
